High-throughput results as filed in PubChem BioAssay.
HPGD block: blocks human HPGD enzyme activity; P15428; purified HPGD, NADH fluorescence kinetic, PGE2 substrate; Potency, µM, for the others: top-dose activity change, negative = inhibition, usual class: inhibitors; hit rate 4.3% among 150,000; note: potency is the fitted concentration of half-maximal effect
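20 nM HPGD preincubated 15 min at room temperature with compound in 50 mM Tris-HCl pH 8, 0.01% Tween 20. Started with 1 mM NAD+ and 30 uM prostaglandin E2; NADH fluorescence (360/450 nm) read 5 times over 30-s intervals, last minus first.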
ALDH1A1 block: ALDH1A1 (human) enzyme inhibition | hit rate 7.3% among 220,000 | Potency, µM (highest dose often 75.3 µM), for inactives: top-dose activity, negative = inhibition, usual class: inhibitors | AID 1030 | P00352 | Purified ALDH1A1, NADH fluorescence, propionaldehyde substrate;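 note: potency is the fitted concentration of half-maximal effect; plate controls were no enzyme wells and a reference inhibitor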
12-hLO inh: blocks human 12-lipoxygenase activity; P18054; hit rate 0.12% among 150,000; Potency, µM (highest dose often 57.1 µM), for inactives: at the highest dose activity change, negative = inhibition, most hits filed as inhibitors; purified 12-hLO, xylenol orange hydroperoxide absorbance; active = well fitted inhibition curve with a large enough effect; inconclusive = small, poorly fitted or top-dose-only effect; note: potency is the fitted concentration of half-maximal effect; nearly all actives have a fitted effect of over 55% in size
Target sequence (P18054 whole entry, looked up): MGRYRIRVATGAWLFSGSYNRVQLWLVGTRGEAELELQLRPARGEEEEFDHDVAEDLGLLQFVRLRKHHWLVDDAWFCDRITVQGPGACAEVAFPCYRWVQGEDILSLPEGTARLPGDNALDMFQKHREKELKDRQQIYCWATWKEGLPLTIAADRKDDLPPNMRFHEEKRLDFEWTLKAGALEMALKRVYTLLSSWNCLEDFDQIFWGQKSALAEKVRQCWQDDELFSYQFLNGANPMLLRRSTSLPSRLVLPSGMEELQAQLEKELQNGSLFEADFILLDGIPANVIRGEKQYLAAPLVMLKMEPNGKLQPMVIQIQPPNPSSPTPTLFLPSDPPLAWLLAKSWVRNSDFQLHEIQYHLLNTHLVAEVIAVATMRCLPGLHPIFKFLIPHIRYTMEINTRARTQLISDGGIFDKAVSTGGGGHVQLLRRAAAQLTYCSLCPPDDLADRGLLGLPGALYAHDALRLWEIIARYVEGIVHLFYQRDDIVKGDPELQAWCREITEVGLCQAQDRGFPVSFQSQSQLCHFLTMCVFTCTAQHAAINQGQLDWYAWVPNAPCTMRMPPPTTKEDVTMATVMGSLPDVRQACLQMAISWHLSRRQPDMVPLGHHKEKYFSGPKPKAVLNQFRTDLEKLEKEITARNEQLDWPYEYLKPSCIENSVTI
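Hydroperoxide formation by human 12-lipoxygenase from 40 uM arachidonic acid was followed colorimetrically via ferric-xylenol orange complex, using the 573/405 nm absorbance ratio. Enzyme concentration was 150 nM, with 30 min reaction at room temperature.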
PNC assembly inh: blocks assembly of the perinucleolar compartment; activity change (PNC), negative = inhibition, % at 10 µM; PC3M PTB-GFP, PNC prevalence imaging, 16 h; active compounds read low; AID 2417; hit rate 3.1% among 140,000;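 active = readout at or below -70, meaning at least 70% loss of cells showing the perinucleolar compartment, a nuclear body marking cancer cells; inconclusive = readout between -30 and a set limit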;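 note: plate controls were DMSO wells for no effect and camptothecin positive control wells for full effect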
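Read-out is percentage of cells bearing a perinucleolar compartment, from automated 20x imaging of fixed, Hoechst-stained PC3M PTB-GFP cells. Cells were seeded 4 h, then exposed 16 h to compound (23 nl of library stock) in duplicate plates.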
Lamin A splicing: changes lamin A minigene splicing in HeLa cells; AID 1487; hit rate 0.01% among 200,000; Potency, µM (highest dose often 46.1 µM), inactives show at the highest dose ratio change, negative = inhibition, usual class: inhibitors; HeLa LMNA splicing GFP/RFP minigene ratio, 48 h; active = well fitted inhibition curve with a large enough effect in the signal ratio, with a control signal flat, not every such curve was filed as active; inconclusive = small, poorly fitted or top-dose-only effect, or effect the other way, or a change in a side signal; the % refers to the signal ratio; note: potency is the fitted concentration of half-maximal effect
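S3 HeLa stable clones carrying a lamin A-EGFP splicing minigene plus DsRed2 were seeded at 600 cells/well in Opti-MEM with 2% FBS, pin-dosed and incubated 48 h at 37°C. Acumen cytometry (488 nm) gave the GFP/RFP total-intensity ratio.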
The depositor's hits bear a star; [ ] = remark or other dose. This is a sample that favours compounds with a hit; in the whole collection about 10% have one here. Unless noted, calls come from the whole dose curve; as a rule, active = well fitted inhibition curve with a large enough effect (not every such curve was filed as active); inconclusive = small, poorly fitted or top-dose-only effect, or another doubt; inactive = no such curve, though single readings can be large or run the other way. Unless noted, % is set by controls: 0 for no effect and ±100 for the full control effect.

Screening CC(C)CCNC(=O)CSc1nc2ccccc2s1 returned ALDH1A1 block 18µM*.
CN(C)S(=O)(=O)c1cccc(NC(=O)COC(=O)/C=C/c2ccc(Br)o2)c1 was read as ALDH1A1 block 8.9µM*.
`CN(C)c1nc(NS(=O)(=O)c2ccc(Cl)cc2)nc(N(C)C)n1` gave HPGD block -2%, ALDH1A1 block 2%, 12-hLO inh -1%, PNC assembly inh -121* and Lamin A splicing 14%.
Cc1ccc(C2C3=C(CC(C)(C)CC3=O)NC3=C2C(=O)c2ccccc23)cc1 (centres undefined) was read as HPGD block -2%, ALDH1A1 block -5%, 12-hLO inh -23%, PNC assembly inh -13 and Lamin A splicing inconclusive.
For CCN1CCN(C(=O)c2ccc3c(c2)S(=O)(=O)c2ccccc2C3=O)CC1 the results were ALDH1A1 block 7.9µM* and Lamin A splicing -8%[46 µM].
For COc1cccc(-n2c(SCC(N)=O)nc3ccccc3c2=O)c1 the results were ALDH1A1 block 0% and Lamin A splicing -14%[46 µM].
`CCOC(=O)N1CCN(CCC(=O)c2ccc(OC)cc2)CC1` gave ALDH1A1 block 0.71µM*.
CCN(CC)CCN(C(=O)c1ccco1)c1nc2c(C)c(C)ccc2s1 was read as Lamin A splicing -20%[46 µM].
`O=C(CN1CCc2ccccc21)NC(=O)NCc1ccccc1` gave ALDH1A1 block 7.1µM* and Lamin A splicing 1%[46 µM].
For CC(=O)OC[C@@H]1O[C@@H](O/N=C2/C[C@@H](O)[C@@H](O)[C@@H]3[C@@H]4C(=O)N(C(C)(C)C)C(=O)[C@H]4CC[C@H]23)[C@H](OC(C)=O)[C@H](OC(C)=O)[C@@H]1OC(C)=O the results were ALDH1A1 block 9%[13.5 µM].
`CN1CCN(c2cc(-c3ccoc3)ncn2)CC1` gave ALDH1A1 block inconclusive and Lamin A splicing 5%.
For CCc1cc(C(=O)c2ccc(OC)cc2)c(NC(=O)CN2CCCC2)s1 the results were ALDH1A1 block 10µM*.
For O=C(CN1CCN(S(=O)(=O)c2ccc(Br)cc2)CC1)Nc1ccc(F)cc1 the results were HPGD block 4%, ALDH1A1 block 32µM*, 12-hLO inh -12%, PNC assembly inh inconclusive and Lamin A splicing -9%.
Screening Cc1[nH]n(C(N)=S)c(=O)c1N=Nc1ccc(S(=O)(=O)N2CCCC2)cc1 returned HPGD block -30%, ALDH1A1 block 32µM*, 12-hLO inh 1%, PNC assembly inh 7 and Lamin A splicing 3%.
`O=C(O)/C=C/C(=O)Nc1ccccc1SC(F)(F)F` gave HPGD block inconclusive, ALDH1A1 block 11µM*, 12-hLO inh -9%, PNC assembly inh inconclusive and Lamin A splicing -15%.
For Cc1cccc(C(=O)NNC(=O)c2ccccc2)c1 the results were HPGD block 1%, ALDH1A1 block 12%, 12-hLO inh -1%, PNC assembly inh 27 and Lamin A splicing 5%.
CC(=O)N[C@@H](C=O)[C@@H](O)[C@H](O)[C@H](O)CO was read as HPGD block -8%, ALDH1A1 block 6% and 12-hLO inh -2%[0.00818 µM].
O=C(NCC1(c2ccccc2)CCCC1)C(=O)NCC1(c2ccccc2)CCCC1 was read as HPGD block -6%, ALDH1A1 block 0%, 12-hLO inh 0%, PNC assembly inh -9 and Lamin A splicing -4%.
Screening O=C(Nc1ccccc1Cl)c1ccccc1 returned ALDH1A1 block 4% and Lamin A splicing -1%[9.22 µM].
O=S(=O)(c1cccs1)N1CCN(CC(O)COc2cccc(Br)c2)CC1 (centres undefined) was read as HPGD block -2%, ALDH1A1 block 20µM*, 12-hLO inh -10%, PNC assembly inh -15 and Lamin A splicing inconclusive.
`COc1ccc(-c2csc(C)n2)cc1` gave HPGD block -4%, ALDH1A1 block 6%, 12-hLO inh -5%, PNC assembly inh -20 and Lamin A splicing -2%.
CCn1c(=O)cc(OCC(=O)N2CCN(C(=O)c3ccco3)CC2)c2ccccc21 was read as HPGD block -12%, ALDH1A1 block 18µM*, 12-hLO inh -2%, PNC assembly inh 9 and Lamin A splicing -18%.
Screening Cn1ccnc1SCC(=O)c1ccc(Cl)cc1 returned ALDH1A1 block 14µM*.
N[C@@H](Cn1ccc(=O)n(Cc2ccccc2C(=O)O)c1=O)C(=O)O was read as HPGD block -14%, ALDH1A1 block -4% and 12-hLO inh 3%.
`O=C(c1cc(-c2ccc3c(c2)OCO3)on1)N1CCN(c2ccccc2)CC1` gave HPGD block inconclusive, ALDH1A1 block inconclusive, 12-hLO inh -7%, PNC assembly inh -8 and Lamin A splicing inconclusive.
Screening CC(C)CN1CC2(CCN(S(=O)(=O)c3ccccc3)CC2)C1 returned HPGD block -8%, ALDH1A1 block 3% and 12-hLO inh -6%.
For COc1ccc(Nc2oc(COc3ccccc3OC)nc2C#N)cc1 the results were HPGD block 14µM*, ALDH1A1 block 2%, 12-hLO inh -7%, PNC assembly inh 72 and Lamin A splicing inconclusive.
Screening O=C(NC(=S)Nc1ccc(N2CCOCC2)c(Cl)c1)C(c1ccccc1)c1ccccc1 returned HPGD block -18%, ALDH1A1 block 11µM*, 12-hLO inh inconclusive, PNC assembly inh inconclusive and Lamin A splicing 5%.
`C=CCn1c(SCC(=O)NCC2CCCO2)nnc1-c1ccccc1` (centres undefined) gave ALDH1A1 block 5% and Lamin A splicing -4%[46 µM].
CCOC(=O)c1c(C)cccc1OCC(N)=O was read as HPGD block -9%, ALDH1A1 block -5%, 12-hLO inh -1%, PNC assembly inh -100* and Lamin A splicing -2%.
For C=CCn1c(N)c(C(=O)OCC)sc1=S the results were HPGD block -17%, ALDH1A1 block -11%, 12-hLO inh 0%, PNC assembly inh -28 and Lamin A splicing 13%.
`Cc1ccc(C(=O)N2CCN=C2SCc2ccc([N+](=O)[O-])cc2)cc1` gave HPGD block -16%, ALDH1A1 block inconclusive, 12-hLO inh 1%, PNC assembly inh -20 and Lamin A splicing inconclusive.
`CCN(CC)C(=O)C1CCN(c2ncnc3c2cnn3-c2ccc(C)cc2C)CC1` gave HPGD block 22µM*, ALDH1A1 block 10µM*, 12-hLO inh -2%, PNC assembly inh -24 and Lamin A splicing -2%.
`COc1ccc(Cl)cc1NC(=O)CN(C)C(C)C(=O)NCC1CCCCC1` (centres undefined) gave HPGD block -1%, ALDH1A1 block inconclusive, 12-hLO inh -6%, PNC assembly inh -14 and Lamin A splicing inconclusive.
C[C@@H](c1ccccc1)N1C(=O)[C@H]2[C@H]3[C@H](O)[C@H](O)C/C(=N/NC(=O)OCc4ccccc4)[C@H]3CC[C@@H]2C1=O was read as ALDH1A1 block 2%[13.5 µM].
For COc1ccc(CCNC(=O)Cn2cc(S(=O)(=O)Cc3ccccc3F)c3ccccc32)cc1OC the results were Lamin A splicing 5%[46 µM].
